Inconclusive results are not listed. Calls of active or inactive are those of the source. Rule for the calls: active = hit-call score of the fitted dose curve at least 0.9, where 1 is the maximum; inconclusive = response in the unintended direction; inactive = score below 0.9.
These molecules were tested against human Muscarinic, M4 Receptor, CHRM4 (gene 1132) (UniProt P08173) (assay: NVS_GPCR_hM4: NovaScreen (NVS) G Protein-Coupled Receptor Assay for human Muscarinic, M4 Receptor (AID 2283274)).
Protocol: NVS_GPCR_hM4 is a biochemical, single-readout assay that uses extracted gene-proteins from CHO in a cell-free assay. Measurements were taken 1 hour after chemical dosing in a 96-well plate.NVS_GPCR_hM4 is one of one assay component(s) measured or calculated from the NVS_GPCR_hM4 assay. It is designed to make measurements of radioligand binding, a form of binding reporter, as detected with scintillation counting signals by Filter-based radiodetection technology.Data from the assay component NVS_GPCR_hM4 was analyzed into 1 assay endpoint. This assay endpoint, NVS_GPCR_hM4, was analyzed in the positive analysis fitting direction relative to DMSO as the negative control and baseline of activity. Using a type of binding reporter, loss-of-signal activity can be used to understand changes in the binding as they relate to the gene CHRM4. Furthermore, this assay endpoint can be referred to as a primary readout, because the performed assay has only produced 1 assay endpoint. To generalize the intended target to other relatable targets, this assay endpoint is annotated to the gpcr intended target family, where the subfamily is rhodopsin-like receptor.
Binding assays used specific radioligands (tritiated, iodinated) with non-radioactive competitive displacement ligands in agonist or antagonist protocols (as indicated) and various reference compounds and inhibitors to titrate specific binding to receptors and transporters. Most enzyme assays (CYPs, kinases, phosphatases, proteases, HDACs) used recombinant protein and specific substrates (fluorescence mostly, some colorimetric and radioactive) and inhibitors, followed by a biochemical separation of substrate and product. All assays for the biochemical HTS were initially run in duplicate at a single concentration (10 uM for CYP450 assays and 25 uM for all others). […] Each assay was run with positive and negative controls, and concurrent controls on every plate. The follow-up (secondary) screen tested active chemical-pairs in concentration series, as well as a few additional assays not tested in the primary screen, some selected negative inactives, and several cases re-run in the concentration series for confirmatory purposes.

Sequence of human Muscarinic, M4 Receptor, CHRM4 (gene 1132) (P08173 whole entry, looked up): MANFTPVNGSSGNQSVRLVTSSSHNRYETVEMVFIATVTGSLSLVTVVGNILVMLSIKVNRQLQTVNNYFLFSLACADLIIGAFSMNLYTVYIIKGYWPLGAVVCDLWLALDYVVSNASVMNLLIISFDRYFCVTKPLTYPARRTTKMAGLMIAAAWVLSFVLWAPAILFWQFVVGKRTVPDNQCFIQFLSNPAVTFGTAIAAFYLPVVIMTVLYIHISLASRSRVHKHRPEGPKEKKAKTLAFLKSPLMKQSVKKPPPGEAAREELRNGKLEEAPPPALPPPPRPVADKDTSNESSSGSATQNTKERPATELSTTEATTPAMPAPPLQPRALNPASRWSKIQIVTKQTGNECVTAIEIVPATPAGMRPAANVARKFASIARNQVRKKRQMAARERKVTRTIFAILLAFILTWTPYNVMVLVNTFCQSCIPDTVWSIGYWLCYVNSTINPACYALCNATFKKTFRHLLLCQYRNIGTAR

Row | SMILES | AC50 | outcome
1 | CCN(CC)CCOc1ccc(C(=C(Cl)c2ccccc2)c2ccccc2)cc1 | 4.2 µM (active) | –
2 | Cn1cnc2c1c(=O)[nH]c(=O)n2C | – | inactive
3 | CCCCCCCCCCCCCCOS(=O)(=O)O | 31.9 µM (active) | –
4 | CN(C)C(=O)NC1(c2ccccc2)CCN(CC[C@@]2(c3ccc(F)c(F)c3)CN(C(=O)c3ccccc3)CCO2)CC1 | 16.9 µM (active) | –
5 | CO[C@@H]1COCC[C@@H]1N[C@@H]1CC[C@@](C(=O)N2CCc3ncc(C(F)(F)F)cc3C2)(C(C)C)C1 | 25 µM (active) | –
6 | Cc1cc(SC2=C(O)C[C@@](CCc3ccc(N)cc3)(C(C)C)OC2=O)c(C(C)(C)C)cc1CO | – | inactive
7 | O=NO | – | inactive
8 | NC(=Nc1ccccc1)Nc1ccccc1 | 14.9 µM (active) | –
9 | CCc1nc(N)nc(N)c1-c1ccc(Cl)cc1 | – | inactive
10 | CN(C)C(=O)NC1(c2ccccc2)CCN(CCC[C@]2(c3ccc(Cl)c(Cl)c3)CCCN(C(=O)c3ccccc3)C2)CC1 | 3.46 µM (active) | –

Source: PubChem BioAssay (EPA / NIEHS)
